# From PMC12136788
# Whole data set: some 24,000 sequences, median “enrichment r” near 0.99, cut for the highest 2% near 3.7. The entries come from a sample that favours the highest values as a whole.
# T1: UNK ZnF1-3 (human, UniProt Q9C0B0 31-174)
# T1 sequence: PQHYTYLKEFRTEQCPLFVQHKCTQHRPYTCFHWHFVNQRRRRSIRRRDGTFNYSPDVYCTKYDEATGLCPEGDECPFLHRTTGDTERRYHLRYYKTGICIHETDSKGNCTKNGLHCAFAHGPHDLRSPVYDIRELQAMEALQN
# B1: 5953805_5956048_782_CDS_ENSMUSG00000024833_ENSMUST00000025752|mouse|control|control (ssRNA)
# RNA: GGGAGUUCUACAGUCCGACGAUCCAAGCCCUGUGCGGAGCCAAAGGUGGUCACCACUUCUCCCCGGUUGGUUCUGGAGGUGUAUUUCUGGGAGGGGGUAGCACUCGGGGAGAAACUUGACGGUGAGAGAAGCUGACGUGGGCUCAACAGAGGAUUGAGCAUCA
# B2: chr2:39278355:39278356:-_ENSG00000115904_ENST00000402219|hu_mus|motif|central (ssRNA)
# RNA: GGGAGUUCUACAGUCCGACGAUCACAGCUUCCUACUAAUGGGUGGGGACUGCCUUCAUCUGUCAUUUCUACAGUAUCUUCGGUAUGGCCCAGUAACUUUACACUAAGUUCAUGUAUAUCUACUAUACGACUGAAUAUGUUUUCCAACAGAGGAUUGAGCAUCA
# B3: chr14:49642940:49642941:-_ENSMUSG00000061244_ENSMUST00000162175|mus_mus|FALSE|FALSE (ssRNA)
# RNA: GGGAGUUCUACAGUCCGACGAUCUAAAGCAUAAUCAAUAUGCUCAAUACAUAAAAAUUCCACAAGAAUGGUAAAAAUUCUAAAGGCAUUCCUUGGUAAAUCAGAAGGAUCAGAAAGCCUAUGACAUCUUUCAAAGGCUUGUUUCAACAGAGGAUUGAGCAUCA
# B4: chr2:192256868:192256869:+_ENSG00000128641_ENST00000304164|hu_hu|FALSE|FALSE (ssRNA)
# RNA: GGGAGUUCUACAGUCCGACGAUCUGGGUUUCGGAUGAAUAUCUUUGAUCUACCAAAGGAGUAUUCUUCCACGGGAAUUUCUAAUUCAUUAAAUAGGACCUCCACACCAGACCUGGCUGGUCCUUUCCAAUGAGGCCAUGUUUGCAACAGAGGAUUGAGCAUCA
# B5: chr4:62795864:62795865:+_ENSMUSG00000028358_ENSMUST00000107415|mus_mus|FALSE|FALSE (ssRNA)
# RNA: GGGAGUUCUACAGUCCGACGAUCGCCUCCCAGAAAUCACAUGUGAAAAGAAACCGAGUCCCCCAUAAGAUAAAAAAUUUGCUAAAGUAUUGUGAAAAAUGACGACAACAACAACAACAAAAUUGAGUGGAGAGUCAGCUAUGUCAACAGAGGAUUGAGCAUCA
# B6: 1087333_1088580_755_CDS_ENSG00000067064_ENST00000381344|human|control|control (ssRNA)
# RNA: GGGAGUUCUACAGUCCGACGAUCUACAUUCUUCCUCACCAACAAAAUGUAAUCAAUUUCAUGUUCACCCCAGAUACCAUCAGACUGAGCUUUGUAGUGAAUUCGUGUUAAAUAAUUAAUUUCUUCUGGAGGAACCUCUUCCAACAACAGAGGAUUGAGCAUCA
# B7: chr1:66485854:66485855:+_ENSMUSG00000015222_ENSMUST00000077355|mus_mus|FALSE|FALSE (ssRNA)
# RNA: GGGAGUUCUACAGUCCGACGAUCCCUUUCAGAAUGUAUUGGAUAGCCUUCAGGCACAUGAAAGGUAAAAAUGCAAUUUAAAAAAUAAUAAUAAUACUCCAUGCAAAACAGAGCAGAGCGAAAAUAAUUGUCCGAUUGUAUCCACAACAGAGGAUUGAGCAUCA
# B8: chr16:28827448:28827449:-_ENSMUSG00000051065_ENSMUST00000100023|mus_hu|FALSE|FALSE (ssRNA)
# RNA: GGGAGUUCUACAGUCCGACGAUCAAAUAUCAGUAGUGGUGAAAGCUCAUAAGAAAAAAGACAAAAACAAAAUAAUAAAAAUAAUAGGAUAGAAUCGUUAAGCAUCAGAAAGAGAUUUGUUUCCCCAUACCCAUGAACAAAUUUCAACAGAGGAUUGAGCAUCA
# B9: chrX:45232703:45232704:-_ENSMUSG00000031099_ENSMUST00000088973|mus_hu|FALSE|FALSE (ssRNA)
# RNA: GGGAGUUCUACAGUCCGACGAUCAGAUGGGACCCAUCGUUUAAAUUCAUUCAUCCAGUUGUGUAAAGUAGACUUUGGAACUAAAACCAUGUGAGGUCCAGGAAUAUUUCGGUAGUGUUUCAGGUAACCAAGCAAAGCAAUUGUCAACAGAGGAUUGAGCAUCA
# B10: chr17:27717376:27717377:-_ENSMUSG00000024213_ENSMUST00000025050|mus_mus|FALSE|FALSE (ssRNA)
# RNA: GGGAGUUCUACAGUCCGACGAUCCACAGGACAGAUUUUUAGAAAGUUUCAUCGCACAUGGGUGUCUUUUAAUGAAAAAAAAAAAAAAAAUUCAGAGGAAAUAUCUGGCCAGGCCGGGACGAGACAAAUGGGAGUGCUUCGGAACAACAGAGGAUUGAGCAUCA
# B11: chr1:40083102:40083103:+_ENSMUSG00000026074_ENSMUST00000163854|mus_hu|FALSE|FALSE (ssRNA)
# RNA: GGGAGUUCUACAGUCCGACGAUCCAUGAAACAAAUUCUUUCUCAAGACAUUUAUUACAAAUGUCAUGAAUAUAUUCAUAAAGUAAAAUUGGUUUAAAAAAACAGAGAACAAGAGAGCAAGUGAGAAAACGAGAAAAGCCAGGACAACAGAGGAUUGAGCAUCA
# B12: 24503659_24515395_812_3pUTR_ENSG00000112294_ENST00000357578|human|control|control (ssRNA)
# RNA: GGGAGUUCUACAGUCCGACGAUCGCUCAGCCAGGGCCAGGGCGGAGAAGGGCGUGUCUUCGGCAGGCUUCACCACGACAGUACAGCCGGCUGCCAGGGCGGCCCCCACCUUCCGGGUGAUCAUGGCACUGGGGAAAUUCCACGCAACAGAGGAUUGAGCAUCA
# B13: chr19:15271055:15271056:-_ENSG00000074181_ENST00000263388|hu_hu|motif|central (ssRNA)
# RNA: GGGAGUUCUACAGUCCGACGAUCCAUAUAUAUAUUUUGUAAAAAAUAAUAAUAAUAAGUUUGUUUAAAUGAAUUUGUUUCGGUACAAAAUGUAAAAAAAAAAAGAAAAAUAAAAAUAAUAAUAAUUCAUUCAUGUCAGAGUGUCAACAGAGGAUUGAGCAUCA
# Molecular target: T1, UNK ZnF1-3
# Assay: nsRBNS (natural sequence RNA bind-n-seq); RBNS binding buffer (assumed for nsRBNS): 25 mM Tris pH 7.5, 150 mM KCl, 3 mM MgCl2, 0.01% Triton X-100, 500 ug/ml BSA, 20 U/ml SUPERase-In, 4 C; UNK is unkempt and MSI1 is Musashi-1; names of the RNAs are library labels; protein concentration not given here; high values mean tight binding
row,Binder,binding signal [enrichment R]
1,B1,1.38
2,B2,0.721
3,B3,0.307
4,B4,0.529
5,B5,3.53
6,B6,3.42
7,B7,5.46
8,B8,8.38
9,B9,1.15
10,B10,4.44
11,B11,2.12
12,B12,1.27
13,B13,11.2
